From PubChem BioAssay
Activity calls are given as the source filed them.

System: wheat germ agglutinin (Triticum aestivum), Alexa647-labelled
Assay: Alexa647-WGA lectin binding to printed small molecules – biochemical, small-molecule microarray, 635/667 nm fluorescence, artefact control for SMM control-protein annotation, profiling panel (AID 1140);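 note: score merges 667 nm feature emission with signal to noise over triplicate slides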
Settings: WGA-A647 binding, 635 nm fluorescence, higher = more signal

Composite z-score, -0.396:
O=C1[C@H]2[C@H]3[C@H](O)[C@H](O)CC(=NOCc4ccccc4)[C@@H]3CC[C@H]2C(=O)N1C[C@@H]1CCCO1

Composite z-score, 0.911:
CCOC(=O)[C@H](CC(C)C)NC(=O)CCC1CC(OC(=O)NCc2ccc3c(c2)OCO3)CC2(CCCC(COC(=O)NCCCN3CCCC3=O)O2)O1 (stereo not given in full)

Composite z-score, 0.394:
CCOC(=O)[C@H](CC(C)C)NC(=O)CCC1CC(OC(=O)NCCc2ccc(F)cc2)CC2(CCCC(COC(=O)NCCOc3ccccc3)O2)O1 (stereo not given in full)

Composite z-score, -0.0002:
C#CCCCON=C1C[C@@H](O)[C@@H](O)[C@@H]2[C@@H]3C(=O)N(CC)C(=O)[C@@H]3CC[C@@H]12

Composite z-score, -0.361:
CC(=O)OC[C@H]1O[C@H](C#Cc2ccccc2)C=C[C@@H]1OC(C)=O

Composite z-score, 0.393:
CC(CCN1CCc2nc(-c3ccccc3)c(-c3ccccc3)cc2C1)=NOC[C@@H](O)[C@H]1O[C@@H]2OC(C)(C)O[C@@H]2[C@H]1O

Composite z-score, -0.23:
O=C1[C@H]2[C@H]3[C@H](O)[C@H](O)CC(=NOC[C@@H](O)COCc4ccco4)[C@H]3CC[C@H]2C(=O)N1C[C@@H]1CCCO1

Composite z-score, 0.0969:
CC(C)=CCCC(C)=CCON=C1C[C@@H](O)[C@@H](O)[C@@H]2[C@@H]3C(=O)N(c4cccc(Oc5ccccc5)c4)C(=O)[C@@H]3CC[C@@H]12

Target: Luciferin 4-monooxygenase (Photinus pyralis) (UniProt P08659)
Assay: inhibition of purified Photinus pyralis luciferase – biochemical, luminescence, purified enzyme, 2006 set, primary screen (AID 1141);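 note: cell-free assay with purified firefly luciferase at 100 ng per well in PBS; test concentration not given here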
Settings: purified firefly luciferase, SteadyGlo luminescence, 30 min; higher = more signal, called active from +8 up or from −8 down

Chain of Luciferin 4-monooxygenase (Photinus pyralis) (P08659 whole entry, looked up): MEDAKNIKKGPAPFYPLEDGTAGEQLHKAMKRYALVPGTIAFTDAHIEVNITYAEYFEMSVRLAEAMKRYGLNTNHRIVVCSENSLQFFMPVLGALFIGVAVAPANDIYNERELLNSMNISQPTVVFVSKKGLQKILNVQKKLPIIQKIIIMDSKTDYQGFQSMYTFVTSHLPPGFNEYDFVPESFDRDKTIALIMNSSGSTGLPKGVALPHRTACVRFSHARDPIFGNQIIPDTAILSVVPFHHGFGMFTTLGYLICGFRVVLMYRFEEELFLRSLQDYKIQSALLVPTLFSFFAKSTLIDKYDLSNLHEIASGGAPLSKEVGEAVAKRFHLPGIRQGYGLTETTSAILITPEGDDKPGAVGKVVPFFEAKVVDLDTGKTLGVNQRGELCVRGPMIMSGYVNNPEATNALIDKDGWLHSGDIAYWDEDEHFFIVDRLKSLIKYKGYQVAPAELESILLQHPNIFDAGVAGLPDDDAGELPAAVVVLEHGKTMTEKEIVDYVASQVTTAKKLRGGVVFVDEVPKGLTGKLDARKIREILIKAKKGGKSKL

z-score, inactive:
O=C1[C@H]2[C@H]3[C@H](O)[C@H](O)CC(=NOC[C@@H](O)COCc4ccco4)[C@@H]3CC[C@H]2C(=O)N1C[C@@H]1CCCO1 0.31
CC(C)=NOC[C@@H](C)[C@H](OCc1ccccc1)C(C)C -1.4
C=CC[C@@H]1C=C[C@H](ON=C(C)CCN2CCc3nc(-c4ccccc4)c(-c4ccccc4)cc3C2)[C@@H](CO)O1 -0.118
CC(=O)OC[C@H]1OC(ON=CC[C@@H]2C=C[C@H](OC(C)=O)[C@@H](COC(C)=O)O2)[C@H](OC(C)=O)[C@@H](OC(C)=O)[C@@H]1OC(C)=O (stereo not given in full) 1.11
CON=CC[C@@H]1C=C[C@H](OC(C)=O)[C@@H](COC(C)=O)O1 0.218
COC(=O)CC=C[C@@H](C)[C@@H](C=NO[C@@H]1O[C@H](COC(C)=O)[C@@H](OC(C)=O)[C@H](OC(C)=O)[C@H]1OC(C)=O)OC 0.86
COC(=O)CC=C[C@@H](C)[C@@H](C=NO[C@H](C)c1cn([C@H](CO)Cc2ccccc2)nn1)NS(=O)(=O)c1ccc(C)cc1 -0.965
CCOC(=O)[C@H](CC(C)C)NC(=O)CCC1CC(OC(=O)NCc2cccc3ccccc23)CC2(CCCC(COC(=O)NCC3CCCCC3)O2)O1 (stereo not given in full) 1
COc1cccc([C@H]2Oc3ccc(OC)cc3C(=NO[C@H](C)c3cn([C@H](CO)Cc4ccccc4)nn3)[C@@H]2O)c1 0.417
CCOC(=O)[C@H](Cc1ccccc1)NC(=O)CCC1CC(OC(=O)NCCc2ccc(F)cc2)CC2(CCCC(COC(=O)NCCCN3CCCC3=O)O2)O1 (stereo not given in full) -0.241
COC(=O)[C@H](C)NC(=O)CCC1CC(OC(=O)NCCc2ccc(F)cc2)CC2(CCCC(COC(=O)NCCC(C)C)O2)O1 (stereo not given in full) -0.447
O=C1C=C[C@@H](O)[C@@H]2[C@@H]3C(=O)N(c4ccc(F)cc4F)C(=O)[C@@H]3CC[C@@H]12 -1.71
CCOC(=O)[C@H](CC(C)C)NC(=O)CCC1CC(OC(=O)NCc2cccc3ccccc23)CC2(CCCC(COC(=O)NCCCN3CCCC3=O)O2)O1 (stereo not given in full) 0.974
CCOC(=O)[C@H](CC(C)C)NC(=O)CCC1CC(OC(=O)NCc2cccc3ccccc23)CC2(CCCC(COC(=O)NCCc3ccc(Cl)cc3)O2)O1 (stereo not given in full) 0.226
CO[C@H]1COC(=O)CC=C[C@@H](C)[C@H](NS(=O)(=O)c2ccc(C)cc2)COC(=O)CCC[C@@H]1C 1.03
CC(=O)OC[C@H]1O[C@@H](ON=C(C)CCN2CCCc3nc(C)c(C)cc32)[C@H](OC(C)=O)[C@@H](OC(C)=O)[C@@H]1OC(C)=O 0.788
CCOC(=O)CCN1C(=O)[C@H]2[C@H]3[C@H](O)[C@H](O)CC(=NNC(=O)OCc4ccccc4)[C@@H]3CC[C@H]2C1=O 0.195
CC=CC1=C(CO)C(=O)[C@@H]2O[C@@H]2C1=O -0.78
O=C1[C@H]2[C@H]3[C@H](O)[C@H](O)CC(=NOCc4ccccc4)[C@H]3CC[C@H]2C(=O)N1Cc1ccc2c(c1)OCO2 1.23
COC(=O)CC=C[C@@H](C)[C@@H](C=NOCC[C@@H]1C=C[C@H](OC(C)=O)[C@@H](COC(C)=O)O1)OC 0.177
O=C(NN=C1C[C@@H](O)[C@@H](O)[C@@H]2[C@@H]3C(=O)N(Cc4ccccc4)C(=O)[C@@H]3CC[C@@H]12)OCc1ccccc1 0.472
CO[C@H]1COC(=O)CCC[C@@H](C)[C@H](OC)COC(=O)[C@@H]2CCCN2C(=O)CC=C[C@@H]1C 1.19
CCOC(=O)[C@H](CC(C)C)NC(=O)CCC1CC(OC(=O)NCc2ccc3c(c2)OCO3)CC2(CCCC(COC(=O)NCc3cccc(C(F)(F)F)c3)O2)O1 (stereo not given in full) 0.679
CC(C)CON=C1C[C@@H](O)[C@@H](O)[C@@H]2[C@@H]3C(=O)N(c4ccc(F)cc4F)C(=O)[C@@H]3CC[C@H]12 0.819
CO[C@@H]1COC(=O)CC=C[C@@H](C)[C@@H]2C=C[C@H](O)[C@@H](COC(=O)CC=C[C@H]1C)O2 -1.35
CC(CCN1CCc2nc(-c3ccccc3)c(-c3ccccc3)cc2C1)=NOC[C@@H](O)COCc1ccco1 -1.46
C[C@H]1CC[C@H]2C(=O)O[C@H](COc3ccc(C(C)(C)C)cc3)CN2[C@@H]1c1ccc(Br)cc1 -1.73
CCC1=NOC(CCC2CC(OC(=O)NCc3cccc4c3OCO4)CC3(CCCC(COC(=O)NCCc4ccccc4OC)O3)O2)C1 (stereo not given) 0.412
C=CC[C@@H]1C=C[C@H](ON=C2[C@H]3CCn4c(=O)n(-c5ccccc5)c(=O)n4[C@H]3[C@H](O)[C@@H]3O[C@H]23)[C@@H](CO)O1 0.845
O=C1[C@H]2[C@H]3[C@H](O)[C@H](O)CC(=NOCc4ccccc4)[C@@H]3CC[C@H]2C(=O)N1C[C@@H]1CCCO1 0.903
CC(=O)OC[C@H]1O[C@H](C#Cc2ccccc2)C=C[C@@H]1OC(C)=O -2.26
CCOC(=O)[C@H](CC(C)C)NC(=O)CCC1CC(OC(=O)NCCc2ccc(F)cc2)CC2(CCCC(COC(=O)NCCOc3ccccc3)O2)O1 (stereo not given in full) 0.96
C#CCCCON=C1C[C@@H](O)[C@@H](O)[C@@H]2[C@@H]3C(=O)N(CC)C(=O)[C@@H]3CC[C@@H]12 0.194
CC(C)=CCCC(C)=CCON=C1C[C@@H](O)[C@@H](O)[C@@H]2[C@@H]3C(=O)N(c4cccc(Oc5ccccc5)c4)C(=O)[C@@H]3CC[C@@H]12 0.775
O=C1[C@H]2[C@H]3[C@H](O)[C@H](O)CC(=NOC[C@@H](O)COCc4ccco4)[C@H]3CC[C@H]2C(=O)N1C[C@@H]1CCCO1 1.02
CC(CCN1CCc2nc(-c3ccccc3)c(-c3ccccc3)cc2C1)=NOC[C@@H](O)[C@H]1O[C@@H]2OC(C)(C)O[C@@H]2[C@H]1O -0.116
CCOC(=O)[C@H](CC(C)C)NC(=O)CCC1CC(OC(=O)NCc2ccc3c(c2)OCO3)CC2(CCCC(COC(=O)NCCCN3CCCC3=O)O2)O1 (stereo not given in full) 0.0579
